Measured values as given in article PMC4336329 (PLoS ONE, 2015).
Out of some 310,000 compounds screened, about 2,200 (0.71%) showed an effect of 50% or more. The effect is printed as a negative number. Only a selection was taken, and strong results are over-represented in it overall.

Biological target: human ether-à-go-go-related gene (hERG) potassium channel (human, UniProt Q12809)
Experiment: primary screen, population patch clamp on CHO cells stably expressing hERG; higher = less effect of the substance

human ether-à-go-go-related gene (hERG) potassium channel, sequence (Q12809 whole entry, looked up): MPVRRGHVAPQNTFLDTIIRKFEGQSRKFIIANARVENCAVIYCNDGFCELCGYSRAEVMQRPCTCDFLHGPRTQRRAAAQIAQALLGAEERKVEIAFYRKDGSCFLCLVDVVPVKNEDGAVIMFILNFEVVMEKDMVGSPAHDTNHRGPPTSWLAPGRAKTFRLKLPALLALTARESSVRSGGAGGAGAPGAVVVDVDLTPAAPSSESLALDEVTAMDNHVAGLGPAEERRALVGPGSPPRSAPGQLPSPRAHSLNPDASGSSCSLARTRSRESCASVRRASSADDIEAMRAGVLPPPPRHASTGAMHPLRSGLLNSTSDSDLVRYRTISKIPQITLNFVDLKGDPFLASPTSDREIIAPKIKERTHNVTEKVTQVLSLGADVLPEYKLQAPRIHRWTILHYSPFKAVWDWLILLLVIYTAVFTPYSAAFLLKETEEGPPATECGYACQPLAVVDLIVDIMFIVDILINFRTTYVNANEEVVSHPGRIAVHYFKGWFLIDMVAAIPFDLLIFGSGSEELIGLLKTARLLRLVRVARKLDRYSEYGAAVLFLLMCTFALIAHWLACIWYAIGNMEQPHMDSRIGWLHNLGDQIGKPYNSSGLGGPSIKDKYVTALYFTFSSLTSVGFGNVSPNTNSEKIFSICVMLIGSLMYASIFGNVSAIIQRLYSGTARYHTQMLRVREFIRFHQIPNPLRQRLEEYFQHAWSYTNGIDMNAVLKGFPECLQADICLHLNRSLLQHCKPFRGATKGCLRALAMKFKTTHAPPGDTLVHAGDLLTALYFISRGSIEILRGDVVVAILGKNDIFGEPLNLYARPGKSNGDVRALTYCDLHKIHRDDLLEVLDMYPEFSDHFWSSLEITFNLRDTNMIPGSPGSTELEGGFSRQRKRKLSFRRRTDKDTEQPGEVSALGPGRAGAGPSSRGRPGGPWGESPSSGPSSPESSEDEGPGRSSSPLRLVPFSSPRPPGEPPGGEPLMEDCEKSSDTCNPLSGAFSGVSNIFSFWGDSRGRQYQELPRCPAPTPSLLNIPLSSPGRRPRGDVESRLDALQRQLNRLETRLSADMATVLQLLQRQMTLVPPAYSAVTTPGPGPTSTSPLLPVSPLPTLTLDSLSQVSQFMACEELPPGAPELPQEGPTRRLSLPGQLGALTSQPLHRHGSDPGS

Row | Structure (SMILES) | hERG current change (%, negative = inhibition) at 1uM [%]
1 | CCOc1ccc(CN2CCN(Cc3cccn3-c3ncccn3)CC2CCO)cc1 (stereo not drawn) | -84
2 | Cc1ccc(N2CC(C(=O)N3CCC4(CC3)CC(=O)c3ccccc3O4)CC2=O)cc1 (stereo not drawn) | -47.4
3 | Fc1ccc(Cn2nnnc2C(c2cccs2)N2CCN(C3CCCCC3)CC2)cc1 (stereo not drawn) | -51.6
4 | CCC(CC)NC(=O)Nc1ccccc1C | 11.5
5 | Cc1cnc(C(=O)NC2CC(C)(C)Cc3c2cnn3-c2cccc(F)c2)cn1 (stereo not drawn) | 3.82
6 | Cc1cccc(N(CC(O)CN2CCOCC2)S(=O)(=O)c2ccccc2)c1 (stereo not drawn) | 11.2
7 | O=C(NCC1CCCO1)C(c1ccco1)N(Cc1ccc(F)cc1)C(=O)CN1C(=O)c2ccccc2S1(=O)=O (stereo not drawn) | 8.75
8 | CCCCCC(=O)N1CCN(CCN=CC2=C(O)CC(c3cccs3)CC2=O)CC1 (stereo not drawn) | -109
9 | CCCn1c(N)c(C(=O)CN(C)CC(=O)Nc2c(Cl)cccc2Cl)c(=O)[nH]c1=O | 0.55
10 | CCOc1ccc(CCNC(=O)CS(=O)(=O)Cc2nc(-c3ccc(OC)cc3)oc2C)cc1 | -0.117
11 | O=C(COc1nncc2ccccc12)NCCC1=CCCCC1 | 9.4
12 | CCOC(=O)c1cc2c(=O)n3ccccc3nc2n(CCCOC)c1=NC(=O)c1ccncc1 | -40
13 | CCN1C(=O)c2ccc(C(=O)NCc3ccco3)cc2C1=O | 11
14 | Cc1ccc(NCCC(=O)c2cccs2)cc1C | 5.33
15 | Cn1c(CSCc2ccc(F)cc2)n[nH]c1=S | 13.6
16 | S=C(Nc1ccc(Cl)cc1)N(CCCN1CCOCC1)Cc1ccco1 | -8.98
17 | COc1ccc(C(=O)CN2C3=NCCCN3c3ccccc32)cc1OC | -6.85
18 | O=C(/C=C/c1c(Cl)cccc1Cl)N1CCN(c2ncccn2)CC1 | -53
19 | O=C1CCCCCCC1Sc1ccccc1[N+](=O)[O-] (stereo not drawn) | 3.82
20 | CC1CCc2c(sc(NC(=O)C(=O)NCc3ccco3)c2C#N)C1 (stereo not drawn) | -63.6
21 | Cl.O=C(CCN1CCN(C/C=C/c2ccccc2)CC1)Nc1ccccc1Cl | -47.6
22 | CN1CCN(c2nc(-c3ccccc3Cl)nc3ccccc23)CC1 | -19.8
23 | Cl.O=C(COc1ccc(Br)cc1CNC1CCCC1)Nc1ccccc1 | -28.2

Row | Structure (SMILES) | hERG current change (%, negative = inhibition) at 1uM [%]
24 | O=C(CCN1CCOCC1)Nc1ccc(Br)cc1C(=O)c1ccccc1 | -0.737
25 | CCc1cc(CNC(=O)c2ccc(OC3CCN(CCc4ccccc4)CC3)cc2)on1 | -54.4
26 | O=C(NCc1ccccc1)c1cccc(S(=O)(=O)NCc2ccccc2)c1 | 6.18
27 | O=C(NC1CCN(Cc2ccccc2)CC1)C1CCN(S(=O)(=O)c2ccccc2)CC1 | 1.18
28 | Cl.N=c1n(CCN2CCCC2)c2ccccc2n1CC(O)c1ccco1 (stereo not drawn) | -3.97
29 | COc1ccc(NC(=O)CN2CCN(c3ccc(F)cc3)CC2)cc1Cl | 13.2
30 | Cc1ccc(CN2CCN(CCCn3cccn3)CC2CCO)cc1 (stereo not drawn) | -23.7
31 | NNC(=O)c1nc(-c2ccccc2)n2c1CCCCC2 | 0.842
32 | O=C(COc1ccc(Br)cc1)N1CCN(C2CCCC2)CC1 | -42.1
33 | Cc1cccn2c(=O)c3cc(S(=O)(=O)c4ccccc4)c(=N)n(Cc4cccnc4)c3nc12 | -3.7
34 | COc1ccc(C(=O)N/N=C/c2ccc(OC)c(CN3CCN(c4ccc(F)cc4)CC3)c2)cc1 | -83.5
35 | CCC(C)[C@H](NC(=O)[C@@H]1CSC2c3ccccc3C(=O)N21)C(=O)N1CCCCC1 (stereo partly drawn) | 8.7
36 | Cc1ccc2nc3c(c(Nc4ccc5c(c4)OCCO5)c2c1)CCC3.Cl | -5.67
37 | Cl.Cn1c2c(c3ccccc31)CCN1CCC[C@]21c1ccccc1 | 12.1
38 | Cl.N=c1n(Cc2ccccc2)c2ccccc2n1CC(O)COc1ccccc1 (stereo not drawn) | -55.8
39 | COc1ccccc1CNC(=O)CN1CCC(NC(=O)c2ccccc2F)CC1.Cl | 1.06
40 | Cl.O=C(CN1CCN(C2CCCCC2)CC1)Nc1cccc2ccccc12 | 4.28
41 | OCC1(CCc2ccccc2)CCN(Cc2ccc3nsnc3c2)CC1 | -69.1
42 | CCn1c(=NC(=O)CSCC(=O)Nc2nccs2)sc2ccccc21 | 2.45
43 | COc1ccc(C(=O)NC2CC3CCCC(C2)N3CC(C)C)cc1 (stereo not drawn) | -13.5
44 | COc1cc2ccccc2cc1C(=O)N(CCN(C)C)c1nc2c(OC)ccc(OC)c2s1.Cl | 14
45 | Cc1occc1-c1nnc(SCC(=O)NCc2cccs2)n1-c1ccc(F)cc1 | -14
46 | COc1cccc(N2CCN(C(=O)Cn3c(=O)oc4ccccc43)CC2)c1 | 4.28

Row | Structure (SMILES) | hERG current change (%, negative = inhibition) at 1uM [%]
47 | N#Cc1ccc(OCC(=O)N2CCN(S(=O)(=O)c3cccs3)CC2)cc1 | -54.7
48 | Clc1ccc2c(c1)C(c1ccccc1Cl)=NCc1nnc(N3CCN(CCOc4ccccc4)CC3)n1-2.O=C(O)/C=C/C(=O)O | -50.8
49 | C/C(=N\Nc1cccc2cccnc12)c1ccc[nH]1 | 6.24
50 | O=C(NN1C(=O)c2ccccc2NC1c1ccc([N+](=O)[O-])o1)c1ccc(Br)cc1 (stereo not drawn) | -27.2
51 | CC(C)CN1CCC(=O)N([C@H](CSc2ccc(Br)cc2)c2ccccc2)CC1 | -21.5
52 | COC(=O)CCNC(=O)Cc1c(C)n(C(=O)c2ccc(Cl)cc2)c2ccc(OC)cc12 | 8.1
53 | CCNC(=S)N1CCN(c2ccc([N+](=O)[O-])cc2)CC1 | -50.5
54 | COc1ccc(N(C(=O)c2ccccc2OC)C2C=CS(=O)(=O)C2)c(OC)c1 (stereo not drawn) | 14.4
55 | COc1cc(/C=N/NC(=O)C2CCN(CC(O)COCc3ccccc3)CC2)ccc1O (stereo not drawn) | -63.6
56 | O=C(Nc1ccccc1SCC1CSc2nc3ccccc3c(=O)n21)c1cccc(Cl)c1 (stereo not drawn) | -49.6
57 | COC(=O)COc1ccc(NC(=O)C(c2ccccc2)c2ccccc2)cc1 | 6.63
58 | Cc1ccc2nc(N/N=C/c3ccco3)cc(C)c2c1 | -62.9
59 | CCOc1cc(C2/C(=C(/O)c3ccc(OC(C)C)cc3)C(=O)C(=O)N2CCCOC)ccc1O (stereo not drawn) | 21.3
60 | CC1CCc2nc(NC(=O)Cc3cccs3)sc2C1 (stereo not drawn) | 12.7
61 | O=C(CN1CCCCCC1)Nc1ccc(Br)cn1 | 3.88
62 | Br.CCCn1c(=N)n(CC(=O)c2ccc(Cl)c(Cl)c2)c2ccccc21 | -17.7
63 | CC(NC(=O)C(=O)NCCN1CCN(C(=O)c2ccc([N+](=O)[O-])cc2)CC1)c1ccccc1 (stereo not drawn) | -67.8
64 | O=C(NS(=O)(=O)c1ccccc1)c1ccccc1O | 0.636
65 | Cc1cccn2c(=O)c3cc(C(=O)NC4CCCCCC4)sc3nc12 | 15.1
66 | Fc1ccc(CSc2nnc3ccc(-c4ccncc4)nn23)cc1 | -61.2
67 | C=CCS(=O)(=O)N1CCCC(C(=O)c2cccc(Cl)c2)C1 (stereo not drawn) | 14.2
68 | COc1ccc(-[n+]2c(-c3ccccc3)cc(-c3ccc(C)cc3)cc2-c2ccccc2)cc1.[O-][Cl+3]([O-])([O-])[O-] | -52
69 | Cc1nc(-c2ccccc2)nc2[nH]c(C(C)C)cc(=O)c12 | -5.88

Row | Structure (SMILES) | hERG current change (%, negative = inhibition) at 1uM [%]
70 | CCC(=O)N1CCN(c2ccccc2NC(=O)c2ccc([N+](=O)[O-])o2)CC1 | -60.5
71 | COc1ccccc1N1CCN(C(=O)CSc2nnc3c4ccccc4nc(Cc4ccccc4)n23)CC1 | -1.26
72 | CCN(CC)CCn1c(NS(=O)(=O)c2ccc(C)cc2)nc2ccccc21 | -17.8
73 | O=c1c2[nH]c3ccc(F)cc3c2ncn1CC1CCCO1 (stereo not drawn) | 4.81
74 | CCn1nccc1C(=O)Nc1cc(Cl)ccc1Cl | 0.897
75 | Cn1c(=O)c(Nc2ccc(Cl)cc2)c2c3c(cccc31)C(=O)c1ccccc1-2 | 14.9
76 | Cc1ccc(COC(=O)c2cc(S(=O)(=O)N3CCCCC3)ccc2N2CCOCC2)cc1 | -1.22
77 | CCOc1ccc(CCNC(=O)c2ccc(=O)[nH]c2)cc1OCC | 4.91
78 | O=C(O)C(=O)O.c1ccc(-c2ccccc2OCCN2CCCCC2)cc1 | -4.98
79 | COc1ccc(C(=O)N/N=C/c2ccc(OC)c(COc3ccc(F)cc3)c2)cc1 | 1.17
80 | O=C(CSc1nnc(CNC(=O)c2ccccc2F)o1)Nc1cccc(C(F)(F)F)c1 | 16
81 | CCCCCn1c2c(c(=N)c3ccccc31)CCC2.I | -61.5
82 | COc1ccc(-c2[nH]n(-c3ccc([N+](=O)[O-])cc3)c(=O)c2C=NCCN2CCNCC2)cc1 | 2.86
83 | O=C(CCOc1ccccc1)Nc1ccnn1C1CCN(Cc2ccccc2)CC1 | 2
84 | Cc1ccc(NC(=S)/N=C(\N)Nc2nc(C)c3cc(C)c(C)cc3n2)cc1C | 8.63
85 | Br.CC1(C(=O)CSc2n[nH]c(-c3ccccc3Cl)n2)CCC(=O)O1 (stereo not drawn) | 8.24
86 | COc1cccc(CNC(=O)CCC2CCCN(C/C=C/c3ccccc3OC)C2)c1 (stereo not drawn) | -34.5
87 | O=C(Nc1ccccc1N1CCCC1)c1ccc([N+](=O)[O-])o1 | 1.03
88 | O=C(NCCc1ccccc1)C1CCC(=O)N(Cc2ccc(Cl)cc2)C1 (stereo not drawn) | 5.85
89 | CCOC(=O)C1(CCOc2ccccc2)CCN(Cc2cccn2-c2cccnc2)CC1 | 9.53
90 | COc1ccc(NC(=O)CN2CCCCCC2)cc1OC | 7.92
